# Assay results: PubChem BioAssay (NCATS)
# Records with an inconclusive call do not appear. A call without a number means that no potency is given here. Activity calls are given as the source filed them. Calls come from the whole dose curve; as a rule, active = well fitted inhibition curve with a large enough effect; inconclusive = small, poorly fitted or top-dose-only effect; inactive = flat fitted curve, though single readings scatter.
# System: TAB113
# Assay: qHTS profiling for inhibitors of Plasmodium falciparum proliferation (AID 504749); note: nearly all actives have a fitted effect of over 60% in size
# Conditions: P. falciparum in erythrocytes, SYBR Green DNA, 72 h; series mostly up to 28.7 µM
# Method in brief: (§1)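 P. falciparum-infected erythrocytes (0.3% parasitemia, 2.5% hematocrit final) were exposed to compounds for 72 h at 37 C in 5% CO2, then lysed with SYBR Green buffer overnight at room temperature; parasite DNA fluorescence was normalized to artemisinin and DMSO controls.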
# Potency is the fitted concentration of half-maximal effect.
row,SMILES,Potency
1,CC(=O)Nc1ccccc1,inactive
2,O=C(/C=C/c1ccccc1)OCc1ccccc1,inactive
3,c1ccc2[nH]ccc2c1,inactive
4,NC(N)=NS(=O)(=O)c1ccc(N)cc1,inactive
5,Cc1ccc(S(=O)(=O)NC(=O)NC2CCCCC2)cc1,inactive
6,C[C@H]1COc2c(C3(N)CC3)c(F)cc3c(=O)c(C(=O)O)cn1c23,inactive
7,Cc1c(NC(C)C)c(=O)n(-c2ccccc2)n1C,inactive
8,CCCCCC(N)=O,inactive
9,Cn1c(=O)c2c(ncn2CCO)n(C)c1=O,inactive
10,CC(C)c1cc2c(cc1S(=O)(=O)O)[C@@]1(C)CCC[C@@](C)(C(=O)O)[C@@H]1CC2,inactive
11,O=C(NCCCN1CCOCC1)c1ccc(Cl)cc1,inactive
12,COc1ccccc1OC(=O)Oc1ccccc1OC,inactive
13,OCc1ccc(Cl)cc1Cl,inactive
14,CC(=O)Nc1cccc(O)c1,inactive
15,FC(F)(F)C(Cl)Br (stereo not drawn),inactive
16,Cc1c(N(C)C)c(=O)n(-c2ccccc2)n1C,inactive
17,COC(=O)c1cccnc1,inactive
18,CCN(CC)CC1CCCCN1CC(=O)N1c2ccccc2C(=O)Nc2cccnc21 (stereo not drawn),inactive

row,SMILES,Potency
1,Cc1cccc(Nc2ccccc2C(=O)O)c1C,inactive
2,CCc1nnc(NS(=O)(=O)c2ccc(N)cc2)s1,inactive
3,Cc1c(C(=O)NCCO)[n+](=O)c2ccccc2n1[O-],inactive
4,O=C1c2cccc(O)c2C(=O)c2c(O)cccc21,inactive
5,CCCCCCCC(=O)OCC(COC(=O)CCCCCCC)OC(=O)CCCCCCC,inactive
6,NNC(=O)CP(=O)(c1ccccc1)c1ccccc1,inactive
7,Nc1ncnc2c1ncn2[C@@H]1O[C@H](COP(=O)(O)O)[C@@H](O)[C@H]1O,inactive
8,CC1CCc2cc(F)cc3c(=O)c(C(=O)O)cn1c23 (stereo not drawn),inactive
9,O=C(O)c1cc(=O)c2ccccc2o1,inactive
10,C=CCSCC1Nc2cc(Cl)c(S(N)(=O)=O)cc2S(=O)(=O)N1 (stereo not drawn),inactive
11,O=C(O)Cc1ccc(CCNS(=O)(=O)c2ccc(Cl)cc2)cc1,inactive
12,CC[N+](CC)(CC(=O)Nc1c(C)cccc1C)Cc1ccccc1,inactive
13,O=c1[nH]c(=O)c2ccccc2o1,inactive
14,O=C(O)c1ccccc1OP(=O)(O)O,inactive
15,O=S1(=O)OC(c2ccc(O)cc2)(c2ccc(O)cc2)c2ccccc21,inactive
16,COc1ccc(C(=O)N2CCN(CC(=O)N3CCOCC3)CC2)cc1,inactive
17,OCC(O)CS (stereo not drawn),inactive
18,CN1CCN(C(=O)C2CCCCC2)CC1,inactive

# System: TAB165
# Assay: as above
# Conditions: P. falciparum in erythrocytes, SYBR Green DNA, 72 h; series mostly up to 28.7 µM
# Method in brief: as §1
row,SMILES,Potency
1,CC(=O)Nc1ccccc1,inactive
2,O=C(/C=C/c1ccccc1)OCc1ccccc1,inactive
3,c1ccc2[nH]ccc2c1,inactive
4,NC(N)=NS(=O)(=O)c1ccc(N)cc1,inactive
5,Cc1ccc(S(=O)(=O)NC(=O)NC2CCCCC2)cc1,inactive
6,C[C@H]1COc2c(C3(N)CC3)c(F)cc3c(=O)c(C(=O)O)cn1c23,inactive
7,Cc1c(NC(C)C)c(=O)n(-c2ccccc2)n1C,inactive
8,CCCCCC(N)=O,inactive
9,Cn1c(=O)c2c(ncn2CCO)n(C)c1=O,inactive
10,CC(C)c1cc2c(cc1S(=O)(=O)O)[C@@]1(C)CCC[C@@](C)(C(=O)O)[C@@H]1CC2,inactive
11,O=C(NCCCN1CCOCC1)c1ccc(Cl)cc1,inactive
12,COc1ccccc1OC(=O)Oc1ccccc1OC,inactive
13,OCc1ccc(Cl)cc1Cl,inactive
14,CC(=O)Nc1cccc(O)c1,inactive
15,FC(F)(F)C(Cl)Br (stereo not drawn),inactive
16,Cc1c(N(C)C)c(=O)n(-c2ccccc2)n1C,inactive
17,COC(=O)c1cccnc1,inactive
18,CCN(CC)CC1CCCCN1CC(=O)N1c2ccccc2C(=O)Nc2cccnc21 (stereo not drawn),inactive
19,Cc1cccc(Nc2ccccc2C(=O)O)c1C,inactive

row,SMILES,Potency
1,CCc1nnc(NS(=O)(=O)c2ccc(N)cc2)s1,inactive
2,Cc1c(C(=O)NCCO)[n+](=O)c2ccccc2n1[O-],inactive
3,O=C1c2cccc(O)c2C(=O)c2c(O)cccc21,inactive
4,CCCCCCCC(=O)OCC(COC(=O)CCCCCCC)OC(=O)CCCCCCC,inactive
5,O=C1C(c2[nH]c3ccccc3c2O)=Nc2ccccc21,14.1 µM (active)
6,NNC(=O)CP(=O)(c1ccccc1)c1ccccc1,inactive
7,Nc1ncnc2c1ncn2[C@@H]1O[C@H](COP(=O)(O)O)[C@@H](O)[C@H]1O,inactive
8,CC1CCc2cc(F)cc3c(=O)c(C(=O)O)cn1c23 (stereo not drawn),inactive
9,O=C(O)c1cc(=O)c2ccccc2o1,inactive
10,C=CCSCC1Nc2cc(Cl)c(S(N)(=O)=O)cc2S(=O)(=O)N1 (stereo not drawn),inactive
11,O=C(O)Cc1ccc(CCNS(=O)(=O)c2ccc(Cl)cc2)cc1,inactive
12,CC[N+](CC)(CC(=O)Nc1c(C)cccc1C)Cc1ccccc1,inactive
13,O=c1[nH]c(=O)c2ccccc2o1,inactive
14,O=C(O)c1ccccc1OP(=O)(O)O,inactive
15,O=S1(=O)OC(c2ccc(O)cc2)(c2ccc(O)cc2)c2ccccc21,inactive
16,COc1ccc(C(=O)N2CCN(CC(=O)N3CCOCC3)CC2)cc1,inactive
17,OCC(O)CS (stereo not drawn),inactive
18,CN1CCN(C(=O)C2CCCCC2)CC1,inactive
